Reference: PubChem BioAssay (NCI)
Compounds without any hit were thinned out: in the full panel of roughly 83,000, 20% have a hit.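 Compound tested at a single concentration for 48 hours in 96-well plates; a percent growth value below 10 was scored as active.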 The source made the active and inactive calls.

Tested on: MDA-MB-231 breast
Assay: NCI-60 one-dose screen, 48 h (100 = growth as untreated, 0 = no growth, -100 = all killed)
Conditions: 10 µM unless noted

Row | Structure (SMILES) | growth
1 | CC(=O)Nc1ccc2c(c1)Cc1c(F)cccc1-2 | 101% (inactive)
2 | COc1ccc(-c2cncnc2N)cc1OC | 112% (inactive)
3 | CN(C)c1ccc2cc(-c3ccc(Cl)c(Cl)c3)c(N)nc2c1 | 63.1% (inactive)
4 | O=C(Nc1ccccn1)[C@H](O)[C@@H](O)C(=O)N1CCOCC1 | 100% (inactive)
5 | O=C(NC(=S)Nc1ccc(-c2nc3ccccc3[nH]2)cc1)c1ccc2ccccc2c1 | -18.6% (active)
6 | CCCCCCN(CCCCCC)CC(O)c1cccc2ccc(Cl)cc12 (centres undefined) | 43.3% (inactive)
7 | Cc1ccc(S(=O)(=O)N(CC[C@@H]2C[C@H]2c2cc3ccccc3o2)C(=O)NC2CCCCC2)cc1 | 90.1% (inactive)
8 | Clc1ccc2[nH]c3c(NCCCN4CCOCC4)ncnc3c2c1 | 56.7% (inactive)
9 | Fc1ccc(Nc2ccc3cc(OCCCN4CCOCC4)ccc3n2)cc1F | -40.9% (active)
10 | CNC(=O)NCC1OC(n2cnc3c(NC(=O)Nc4ccccc4)ncnc32)C2OC(C)(C)OC12 (centres undefined) | 107% (inactive)
11 | CCN(CC)CCOC(=O)Nc1ccccc1Cl | 115% (inactive)
12 | N=C(N)c1ccc(-c2ccc(-c3ccc(Cl)c(Cl)c3)o2)cc1 | -61% (active)
13 | Cc1[nH]c(-c2nc3ccccc3[nH]2)c(C)c1C(=O)N1CCc2sccc2C1 | 85.9% (inactive)
14 | CC(C)(C)c1ccc(C(=O)Nc2sc3c(c2C(N)=O)CCC(=O)C3)cc1 | -59.5% (active)
15 | Cc1nc(Nc2ccccn2)sc1C(=O)/C=C/c1ccc(Br)cc1 | 71.1% (inactive)
16 | C/C(=N\NC(=O)Cn1c(-c2ccc(S(C)(=O)=O)cc2)nc2cc(Cl)ccc21)c1ccc(Cl)cc1 | 73.4% (inactive)
17 | CCOC(=O)c1c(C)[nH]c(C(=O)CCC(=O)OC)c1C | 115% (inactive)
18 | C=C1C(=O)O[C@H]2[C@H]1CC/C(COC(=O)NCc1ccc(Cn3c(=O)sn(CCCCl)c3=O)cc1)=C\CC[C@@]1(C)O[C@@H]21 | 14.4% (inactive)
19 | COc1cc(C2C=C(c3cccc(NC(C)=O)c3)Nc3ncnn32)cc(OC)c1OC (centres undefined) | 16.4% (inactive)
20 | O=C(Oc1ccc[nH]c1=O)c1cc([N+](=O)[O-])cc([N+](=O)[O-])c1 | 114% (inactive)

Row | Structure (SMILES) | growth
21 | COc1ccc(Oc2nc(Nc3ccc(N4CCOCC4)nc3)ncc2NC(=O)c2cc(OC)cc(OC)c2)cc1 | 81.9% (inactive)
22 | COC(=O)c1ccc2oc(NC(=O)c3ccc(N4CCOCC4)c([N+](=O)[O-])c3)nc2c1 | 100% (inactive)
23 | O=C1Nc2ccccc2/C1=N/N=C/c1ccc(OC2OC(CO)C(O)C(O)C2O)cc1 (centres undefined) | 105% (inactive)
24 | C=CC(=O)Nc1cccc(C)c1Nc1cc(-c2cccnc2Cc2c(C)c(OC)cc(OC)c2C)ncn1 | 21.4% (inactive)
25 | OC(COc1cccc2ccccc12)CN1CCN(c2ccccc2)CC1 (centres undefined) | 96.1% (inactive)
26 | CC(=O)Nc1cccc(C2=CC(c3ccc(C)cc3)n3ncnc3N2)c1 (centres undefined) | 87.8% (inactive)
27 | O=C(CC12CC3CC(CC(C3)C1)C2)NCCOCCOCCNC(=O)c1cc2c(o1)C(=O)c1ccccc1C2=O | -9.38% (active)
28 | N=C(N)c1ccc(-c2ccc(/C=C/c3ccccc3)s2)cc1 | -51.5% (active)
29 | CNC1(C#N)CCN(Cc2ccccc2)CC1 | 112% (inactive)
30 | O=C(/C=C/C12c3ccccc3C(c3ccccc31)C1C(=O)N(c3ccccc3)C(=O)C12)c1ccc(Cl)cc1 (centres undefined) | -11.8% (active)
31 | CCNCCNc1cc(-c2ccc(Cl)cc2)c(C#N)c2nc3ccccc3n12 | -57.4% (active)
32 | CN(C)c1ccc2cc(-c3ccccc3F)c(N)nc2c1 | 64.7% (inactive)
33 | O=C1Nc2ccccc2/C1=N/N=C/c1c[nH]c2ccccc12 | 60% (inactive)
34 | COc1ccc(/C=C(\C#N)n2nnc3ccccc32)cc1 | -14.5% (active)
35 | N#Cc1c(Oc2ccc([N+](=O)[O-])cc2)nc2sc3cc(Cl)ccc3n2c1=N | 97.3% (inactive)
36 | O=C(NCCOCCOCCOCCNC(=O)c1cc2c(o1)C(=O)c1ccccc1C2=O)NC12CC3CC(CC(C3)C1)C2 | 18.5% (inactive)
37 | O=C(Oc1ccc([N+](=O)[O-])cc1)c1ccc(CBr)cc1 | 84.8% (inactive)
38 | CCn1c(Sc2nnc(NC(=O)CCN3CCCC3)s2)nc2c1c(=O)n(C)c(=O)n2C | 103% (inactive)
39 | CC(=[N-])N1CCC[C@@H](Nc2c3ccccc3nc3ccccc23)C1.[Cl][Pt].[NH-]CCC[NH-] | 46.9% (inactive)
